The supplement of paper PMC10849652
Of roughly 7,900 targets only a part is listed; those with a hit were picked by preference. About 0.6% of all pairs of compound and target were hits. Values without a mark were called inactive.

Legend:
Experiment in all cases: log2 fold change, soluble protein after heating vs DMSO (PISA); higher = thermal stabilisation; K562 cells, 10 uM, 30 min; active = over 0.2 and 3.5 SD of the protein, either way, in both replicates (recomputed)
[1] = compound: CC[C@@H]1C(=O)N(C)c2cnc(Nc3ccc(C(=O)NC4CCN(C)CC4)cc3OC)nc2N1C1CCCC1
In short: (§1)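 Soluble protein was defined as the supernatant after 21,000xg for 90 min. It came from K562 cells at 2×10^6 cells/mL given 10 μM compound for 30 min, heated in aliquots for 3 min across 48°C-58°C, pooled, and extracted in PBS with 0.5% NP-40 at 4°C, and was quantified by TMTpro 16plex LC-MS/MS with equalised channel sums. Thermal stability against control samples, from duplicates, is reported as log2 fold change.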

[2] = compound: CC[C@@H]1C(=O)N(C)c2cnc(Nc3ccc(C(=O)N[C@H]4CC[C@H](N5CCN(CC6CC6)CC5)CC4)cc3OC)nc2N1C(C)C [volasertib]
In short: as §1

[3] = compound: CC[C@H](C)N1C=C(C2=C(C=C(C=C21)C3=CN=C(C=C3)N4CCNCC4)C(=O)NCC5=C(C=C(NC5=O)C)C)C
In short: as §1

[4] = compound: CC[C@H](C)[C@@H](C(=O)N[C@@H]([C@@H](C)O)C(=O)N[C@@H](CC(C)C)C(=O)[C@]1(CO1)C)NC(=O)[C@H]([C@@H](C)CC)N(C)C(=O)C [epoxomicin]
In short: as §1

[5] = compound: CCn1c(C(=O)N(C2CC2)C2CC2)cc2c3c(ncn3C)c(Nc3cc(C)n(C)n3)nc21
In short: as §1

[6] = compound: CCn1cc(-c2ccnc3[nH]c(-c4cccc(CN(C)C)c4)cc23)c(-c2ccc(NC(=O)N(C)C)cc2)n1
In short: as §1

[7] = compound: CN(C)CC(=O)Nc1ccc2[nH]c(=O)c3ccccc3c2c1
In short: as §1

[8] = compound: CN(CCOC1=CC=C(C=C1)C[C@H]2C(=O)NC(=O)S2)C3=CC=CC=N3 (racemic) [rosiglitazone]
In short: as §1

[9] = compound: CN1C2=C(C3=C1C(=O)N(N=C3)CC4=CC(=CC=C4)N)SC(=C2)S(=O)C
In short: as §1

[10] = compound: CN1CCC(CNc2ccc3ncc(-c4cccc(OC(F)(F)F)c4)n3n2)CC1
In short: as §1

[11] = compound: CN1CCN(CCOc2cc(OC3CCOCC3)c3c(Nc4c(Cl)ccc5c4OCO5)ncnc3c2)CC1 [saracatinib]
In short: as §1

[12] = compound: CN1CCN(c2nc(C3=C(c4c[nH]c5ccccc45)C(=O)NC3=O)c3ccccc3n2)CC1 [sotrastaurin]
In short: as §1

[13] = compound: CN1CC[C@H](c2c(O)cc(O)c3c(=O)cc(-c4ccccc4Cl)oc23)[C@H](O)C1 [alvocidib]
In short: as §1

[14] = compound: CN1CCc2c(c3ccccc3n2Cc2ccc(C(=O)NO)cc2)C1 [Tubastatin A]
In short: as §1

[15] = compound: CNC(=O)C1=CC=CC=C1NC2=NC(=NC=C2Cl)NC3=C(C=C(C=C3)N4CCOCC4)OC
In short: as §1

[16] = compound: CNC(=O)c1ccc(Nc2ncc(C(F)(F)F)c(NCc3nccnc3N(C)S(C)(=O)=O)n2)cc1 [defactinib]
In short: as §1

[17] = compound: CNCc1ccc(-c2[nH]c3cc(F)cc4c3c2CCNC4=O)cc1 [rucaparib]
In short: as §1

[18] = compound: CNc1nc(-c2ccc3c(N)n[nH]c3c2)cc(N2C[C@@H](C(=O)NC3CCCCC3)CC[C@H]2C)n1
In short: as §1

[19] = compound: COC(=O)N[C@@H](C)CNc1nccc(-c2cn(C(C)C)nc2-c2cc(Cl)cc(NS(C)(=O)=O)c2F)n1 [encorafenib]
In short: as §1

[20] = compound: COC(=O)[C@H](CCSC)NC(=O)C1=C(C=C(C=C1)NC[C@H](CS)N)C2=CC=CC=C2
In short: as §1

Sequence of UniProt Q7Z2Z2 (Q7Z2Z2 whole entry, looked up): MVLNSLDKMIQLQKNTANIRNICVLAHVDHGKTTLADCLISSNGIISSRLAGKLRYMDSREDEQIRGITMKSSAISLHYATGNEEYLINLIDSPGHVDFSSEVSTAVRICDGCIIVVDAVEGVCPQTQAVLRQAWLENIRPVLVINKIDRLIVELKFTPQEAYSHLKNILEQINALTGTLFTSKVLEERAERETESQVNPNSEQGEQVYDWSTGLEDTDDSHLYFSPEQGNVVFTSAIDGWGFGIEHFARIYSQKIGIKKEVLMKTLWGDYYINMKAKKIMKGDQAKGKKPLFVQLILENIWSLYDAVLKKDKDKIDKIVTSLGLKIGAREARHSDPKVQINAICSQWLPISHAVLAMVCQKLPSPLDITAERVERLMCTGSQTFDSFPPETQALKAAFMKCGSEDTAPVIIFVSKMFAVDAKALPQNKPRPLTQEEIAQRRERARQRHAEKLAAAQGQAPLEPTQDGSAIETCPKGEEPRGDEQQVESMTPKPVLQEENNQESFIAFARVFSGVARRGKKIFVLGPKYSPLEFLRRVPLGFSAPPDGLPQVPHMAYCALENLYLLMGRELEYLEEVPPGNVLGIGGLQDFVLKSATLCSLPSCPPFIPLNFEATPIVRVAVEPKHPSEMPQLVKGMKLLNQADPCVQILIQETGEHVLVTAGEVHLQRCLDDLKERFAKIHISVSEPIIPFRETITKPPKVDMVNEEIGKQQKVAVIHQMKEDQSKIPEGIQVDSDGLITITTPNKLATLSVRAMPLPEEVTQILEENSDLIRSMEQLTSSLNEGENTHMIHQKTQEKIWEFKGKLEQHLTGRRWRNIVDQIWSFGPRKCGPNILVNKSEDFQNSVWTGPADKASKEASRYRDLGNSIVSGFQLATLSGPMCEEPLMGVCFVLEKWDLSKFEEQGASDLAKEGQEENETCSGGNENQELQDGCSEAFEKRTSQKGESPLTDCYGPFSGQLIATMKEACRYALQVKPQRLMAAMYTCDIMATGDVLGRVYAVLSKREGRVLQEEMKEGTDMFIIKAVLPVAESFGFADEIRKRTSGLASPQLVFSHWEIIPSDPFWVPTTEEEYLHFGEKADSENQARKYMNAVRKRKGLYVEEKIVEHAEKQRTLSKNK
Sequence of UniProt O75477 (O75477 whole entry, looked up): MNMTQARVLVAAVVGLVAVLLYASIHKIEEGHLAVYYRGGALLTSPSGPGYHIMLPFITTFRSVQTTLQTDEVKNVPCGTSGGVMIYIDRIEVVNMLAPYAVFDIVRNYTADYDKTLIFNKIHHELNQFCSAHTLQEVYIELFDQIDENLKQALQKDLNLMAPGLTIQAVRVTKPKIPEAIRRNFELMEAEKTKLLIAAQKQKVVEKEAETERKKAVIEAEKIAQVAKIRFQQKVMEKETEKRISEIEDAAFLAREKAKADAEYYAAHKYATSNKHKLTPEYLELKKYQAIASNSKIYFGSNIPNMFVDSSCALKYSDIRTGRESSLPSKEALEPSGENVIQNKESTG
Sequence of UniProt Q9BW60 (Q9BW60 whole entry, looked up): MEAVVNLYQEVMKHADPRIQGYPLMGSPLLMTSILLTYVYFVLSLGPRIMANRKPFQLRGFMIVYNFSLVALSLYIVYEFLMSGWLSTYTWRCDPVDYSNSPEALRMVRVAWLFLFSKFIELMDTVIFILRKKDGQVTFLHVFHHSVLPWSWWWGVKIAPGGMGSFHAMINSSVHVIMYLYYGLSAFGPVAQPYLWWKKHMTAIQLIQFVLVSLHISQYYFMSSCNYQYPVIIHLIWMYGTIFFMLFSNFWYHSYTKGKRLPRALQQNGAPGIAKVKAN
Sequence of UniProt Q14118 (Q14118 whole entry, looked up): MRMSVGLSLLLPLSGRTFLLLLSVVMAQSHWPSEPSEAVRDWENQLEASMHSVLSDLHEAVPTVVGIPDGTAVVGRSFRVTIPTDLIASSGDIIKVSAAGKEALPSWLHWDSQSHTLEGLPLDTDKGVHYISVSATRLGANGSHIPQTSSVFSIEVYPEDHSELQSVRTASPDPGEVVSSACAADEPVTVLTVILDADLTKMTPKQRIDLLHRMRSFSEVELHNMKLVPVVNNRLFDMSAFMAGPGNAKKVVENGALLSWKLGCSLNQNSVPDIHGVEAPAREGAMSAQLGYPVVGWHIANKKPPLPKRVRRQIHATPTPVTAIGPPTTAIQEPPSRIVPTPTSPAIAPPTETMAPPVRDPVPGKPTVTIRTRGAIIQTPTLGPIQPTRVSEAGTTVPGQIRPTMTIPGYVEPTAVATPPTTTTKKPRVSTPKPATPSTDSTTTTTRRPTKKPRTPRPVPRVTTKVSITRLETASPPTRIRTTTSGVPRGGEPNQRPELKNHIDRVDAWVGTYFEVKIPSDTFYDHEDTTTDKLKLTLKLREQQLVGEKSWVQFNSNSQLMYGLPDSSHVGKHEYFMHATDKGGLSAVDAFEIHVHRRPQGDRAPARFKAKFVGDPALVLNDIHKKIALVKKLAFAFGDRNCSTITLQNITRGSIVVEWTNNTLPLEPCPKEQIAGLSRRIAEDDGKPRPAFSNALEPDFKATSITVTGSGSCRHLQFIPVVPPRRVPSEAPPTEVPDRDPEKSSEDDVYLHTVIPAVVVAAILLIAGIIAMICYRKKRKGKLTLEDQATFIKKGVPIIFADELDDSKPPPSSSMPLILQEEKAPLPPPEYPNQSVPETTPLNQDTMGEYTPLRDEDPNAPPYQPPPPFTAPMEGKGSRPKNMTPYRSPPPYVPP
Sequence of UniProt P25685 (P25685 whole entry, looked up): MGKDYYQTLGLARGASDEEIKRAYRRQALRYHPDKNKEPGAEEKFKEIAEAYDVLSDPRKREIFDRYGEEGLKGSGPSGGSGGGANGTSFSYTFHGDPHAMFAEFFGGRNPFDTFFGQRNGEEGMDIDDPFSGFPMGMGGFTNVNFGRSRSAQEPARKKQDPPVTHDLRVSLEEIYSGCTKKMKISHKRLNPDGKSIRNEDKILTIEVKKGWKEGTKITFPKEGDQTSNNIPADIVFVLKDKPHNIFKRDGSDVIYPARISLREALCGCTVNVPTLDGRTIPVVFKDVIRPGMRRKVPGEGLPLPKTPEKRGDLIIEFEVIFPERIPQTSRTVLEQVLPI
Sequence of UniProt Q96A65 (Q96A65 whole entry, looked up): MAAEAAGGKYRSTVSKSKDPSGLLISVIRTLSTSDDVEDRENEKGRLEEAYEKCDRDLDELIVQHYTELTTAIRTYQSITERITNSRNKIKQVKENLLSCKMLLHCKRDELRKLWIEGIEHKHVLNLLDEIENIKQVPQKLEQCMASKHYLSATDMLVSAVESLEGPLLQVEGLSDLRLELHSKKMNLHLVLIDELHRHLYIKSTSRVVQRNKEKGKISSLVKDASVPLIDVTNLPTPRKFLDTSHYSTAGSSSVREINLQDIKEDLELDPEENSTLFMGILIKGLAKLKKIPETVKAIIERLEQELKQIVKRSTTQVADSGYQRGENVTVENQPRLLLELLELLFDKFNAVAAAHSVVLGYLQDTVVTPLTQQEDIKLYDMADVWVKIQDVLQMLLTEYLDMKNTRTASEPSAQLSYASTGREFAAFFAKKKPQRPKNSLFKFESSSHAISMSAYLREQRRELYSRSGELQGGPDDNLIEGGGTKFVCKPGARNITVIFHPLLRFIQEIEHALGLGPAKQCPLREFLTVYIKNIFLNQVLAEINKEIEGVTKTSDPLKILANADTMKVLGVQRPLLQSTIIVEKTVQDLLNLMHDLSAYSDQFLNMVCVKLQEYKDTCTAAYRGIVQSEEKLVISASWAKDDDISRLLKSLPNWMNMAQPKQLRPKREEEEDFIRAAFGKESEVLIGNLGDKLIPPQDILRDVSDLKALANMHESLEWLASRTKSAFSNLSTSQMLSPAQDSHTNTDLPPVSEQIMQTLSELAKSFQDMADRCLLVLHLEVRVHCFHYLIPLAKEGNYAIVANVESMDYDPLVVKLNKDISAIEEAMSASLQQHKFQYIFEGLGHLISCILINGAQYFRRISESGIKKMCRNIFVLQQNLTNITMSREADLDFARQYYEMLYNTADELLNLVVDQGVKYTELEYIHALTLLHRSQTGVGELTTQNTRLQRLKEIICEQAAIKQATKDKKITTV
Sequence of UniProt Q9H4H8 (Q9H4H8 whole entry, looked up): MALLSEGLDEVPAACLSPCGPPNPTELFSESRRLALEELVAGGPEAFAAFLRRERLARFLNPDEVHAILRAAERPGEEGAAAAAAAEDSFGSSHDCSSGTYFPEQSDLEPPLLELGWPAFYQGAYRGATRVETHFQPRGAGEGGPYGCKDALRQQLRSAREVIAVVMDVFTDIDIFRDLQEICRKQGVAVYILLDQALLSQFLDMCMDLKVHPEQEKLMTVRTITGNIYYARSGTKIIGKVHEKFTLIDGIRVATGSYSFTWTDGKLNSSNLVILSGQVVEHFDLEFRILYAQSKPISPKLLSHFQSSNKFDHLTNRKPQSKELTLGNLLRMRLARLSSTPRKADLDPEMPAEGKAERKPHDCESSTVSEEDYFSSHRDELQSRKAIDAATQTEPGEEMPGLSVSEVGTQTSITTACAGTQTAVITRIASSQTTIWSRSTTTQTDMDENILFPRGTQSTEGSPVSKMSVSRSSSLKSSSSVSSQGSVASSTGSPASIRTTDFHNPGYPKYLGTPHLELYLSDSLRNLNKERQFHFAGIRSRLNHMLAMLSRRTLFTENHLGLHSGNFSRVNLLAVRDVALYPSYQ

Target	log2 fold change [1]	log2 fold change [2]	log2 fold change [3]	log2 fold change [4]	log2 fold change [5]	log2 fold change [6]	log2 fold change [7]	log2 fold change [8]	log2 fold change [9]	log2 fold change [10]	log2 fold change [11]	log2 fold change [12]	log2 fold change [13]	log2 fold change [14]	log2 fold change [15]	log2 fold change [16]	log2 fold change [17]	log2 fold change [18]	log2 fold change [19]	log2 fold change [20]
ELOVL1 (UniProt Q9BW60)	-0.217	-0.127	-0.011	0.003	-0.044	0.032	0.116	0.002	-0.068	-0.691 (active)	0.015	0.037	-0.011	-0.015	-0.223	-0.029	0.05	0.017	-0.011	0
DYRK1A isoform 2 (UniProt Q13627)	0.015	-0.005	0.104	0.048	-0.012	-0.05	0.014	0.036	-0.024	-0.086	-0.046	0.022	-0.135	0.058	-0.264 (active)	0.03	0.036	0.029	0.014	-0.021
EFL1 (UniProt Q7Z2Z2)	-0.024	-0.245 (active)	0.014	0.008	-0.008	-0.006	0.025	0.019	-0.037	-0.091	-0.036	-0.004	-0.038	-0.007	-0.014	-0.022	0.015	0.019	0.033	-0.014
EXOC4 (UniProt Q96A65)	-0.145	-0.606 (active)	0.095	0.005	-0.129	0.021	0.061	0.021	0.103	-0.243	-0.013	-0.224	-0.131	0.058	-0.04	-0.049	0.183	0.015	0.14	0.01
FAM83D (UniProt Q9H4H8)	-0.097	-0.139	0	-0.082	-0.074	-0.115	0.085	0.081	0.006	0.042	-0.014	-0.055	-0.088	-0.002	-0.004	-0.074	0.078	0.03	0.071	-0.023
ERLIN1 (UniProt O75477)	-0.01	-0.025	0.07	0.018	0.01	0.057	0.003	0.016	0.095	0.116	0	-0.072	0.023	0.029	-0.06	0.028	0.072	-0.004	0.105	-0.024
DNAJB1 (UniProt P25685)	0.011	-0.222 (active)	0.064	-0.041	-0.022	-0.026	-0.01	0.02	-0.064	-0.042	-0.003	-0.03	-0.094	-0.001	-0.011	-0.05	-0.025	-0.033	-0.009	-0.017
DAG1 (UniProt Q14118)	0.149	0.048	-0.008	0.023	-0.039	-0.044	0.012	-0.007	-0.075	0.243 (active)	-0.033	0.1	-0.026	-0.021	-0.093	-0.032	-0.014	0.052	0.002	0.007
